# High-throughput results (PubChem BioAssay)
# PNC inhibitor: blocks assembly of the perinucleolar compartment; PC3M PTB-GFP, PNC prevalence imaging, 16 h; hits give low values; activity change (PNC), negative = inhibition, % at 10 µM; 140,000 compounds, 3.1% hits;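 active = readout at or below -70, meaning at least 70% loss of cells showing the perinucleolar compartment, a nuclear body marking cancer cells; inconclusive = readout between -30 and a set limit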;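 also: plate controls were DMSO wells for no effect and camptothecin positive control wells for full effect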
#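 PC3M cells stably expressing PTB-GFP, 750–1000 cells/well, treated 16 h at 37 °C with compound (23 nl of library stock), in duplicate. After paraformaldehyde fixation and Hoechst stain, imaged at 20x; PNC prevalence scored by image analysis.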
# IMPase inh: membrane-permeable compound that blocks inositol monophosphatase. CHO-M1 cells, IP1 accumulation, HTRF TR-FRET ratio. inhibition (IP1 accumulation), % at 46.1 µM. 120,000 tested, under 10 active. P97697; active = well fitted curve in the direction sought with a large enough effect in the signal ratio, not every such curve was filed as active; inconclusive = small, poorly fitted or top-dose-only effect, or a change in a side signal; inactive = no such curve, though single readings can be large or run the other way; the % refers to the signal ratio;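 also: cells stimulated with carbachol in lithium chloride buffer; plate controls were DMSO basal wells for no effect and reference inhibitor wells for full effect; higher means more IMPase inhibition seen as more IP1 and lower FRET ratio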
#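 CHO-M1, 2000 cells/well, cultured 16–30 h; cpd up to 46 uM; carbachol (50 uM solution, stimulation buffer w/ 50 mM LiCl, pH 7.4), 30 min 37C; IP-One TR-FRET, 10 min RT; Ex 320/Em 665, 620; Hill-fit AC50.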
# IMPase Li inh: cell-permeable IMPase inhibitors with lithium potentiation | CHO-M1 cells, IP1 TR-FRET (IP-One), carbachol + lithium | AID 1457 | Potency, µM (doses to about 59.4 µM), for inactives: at the top dose activity, negative = IMPase inhibition, hits mostly inhibitors | 210,000 compounds, 0.35% hits;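 also: IP1 builds up when IMPase is blocked and the TR-FRET signal falls; potency is read from the fitted curve at half-maximal effect; plate controls were basal vehicle for no effect and high inhibitor control for full effect; nearly all actives have a fitted effect of over 50% in size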
#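 Readout is a homogeneous TR-FRET IP1 immunoassay (Ex 320, Em 665 and 620), where raised cytosolic IP1 lowers signal. Cells were CHO-M1 treated 30 min at 37C with test compounds plus a little lithium; AC50 values came from Hill-equation fitting.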
# ALOX12 inhib: inhibitors of human 12-lipoxygenase (ALOX12); P18054; Potency, µM (top dose mostly 57.1 µM), for inactives: top-dose activity change, negative = inhibition, hits mostly inhibitors; 150,000 compounds, 0.12% hits; purified 12-hLO, xylenol orange hydroperoxide absorbance; AID 1452; also: potency is read from the fitted curve at half-maximal effect; nearly all actives have a fitted effect of over 55% in size
# Target sequence (P18054 whole entry, looked up): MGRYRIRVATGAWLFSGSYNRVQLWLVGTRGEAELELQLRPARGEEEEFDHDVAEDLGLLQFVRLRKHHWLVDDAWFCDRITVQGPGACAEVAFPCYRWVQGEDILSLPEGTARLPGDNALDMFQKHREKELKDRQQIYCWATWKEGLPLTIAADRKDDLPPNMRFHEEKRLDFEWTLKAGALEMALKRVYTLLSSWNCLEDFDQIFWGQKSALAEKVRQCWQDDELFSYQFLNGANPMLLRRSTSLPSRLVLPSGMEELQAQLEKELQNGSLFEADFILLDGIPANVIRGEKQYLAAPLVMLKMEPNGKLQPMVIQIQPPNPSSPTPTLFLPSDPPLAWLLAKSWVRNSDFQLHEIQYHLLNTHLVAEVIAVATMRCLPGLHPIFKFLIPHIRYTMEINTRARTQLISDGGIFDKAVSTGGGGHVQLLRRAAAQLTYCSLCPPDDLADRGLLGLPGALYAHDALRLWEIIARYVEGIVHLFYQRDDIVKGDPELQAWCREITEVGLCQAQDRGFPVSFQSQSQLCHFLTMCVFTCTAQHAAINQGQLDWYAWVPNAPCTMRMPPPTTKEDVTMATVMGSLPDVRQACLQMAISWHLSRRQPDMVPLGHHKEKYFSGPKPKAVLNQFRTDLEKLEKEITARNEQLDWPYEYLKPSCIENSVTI
#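 Lipoxygenase turnover measured by absorbance at 573 and 405 nm after Fe-XO development. Human 12hLO 150 nM, arachidonate 40 uM, pH 7.0 Hepes buffer with detergent; 15 min compound preincubation, 30 min reaction.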
# * = called active by the depositor; ? = inconclusive; · = not tested or not shown; [ ] = dose if it differs, or a comment. This excerpt belongs to a sample that is enriched for hits. Unless noted, calls follow the shape of the dose curve; as a rule, active = well fitted curve in the direction sought with a large enough effect; inconclusive = small, poorly fitted or top-dose-only effect, or another doubt; inactive = no such curve, though single readings can be large; an effect the other way counts as inactive or inconclusive. Unless noted, % is scaled to controls: 0 for no effect and ±100 for the full control effect.
SMILES,PNC inhibitor,IMPase inh,IMPase Li inh,ALOX12 inhib
Cc1cc(Cl)c(OCCOCCN2CCCCC2)c(Br)c1,-101.7*,·,11.2%,-6.0%
Nc1cc(C(=O)O)ccc1N1CCCCC1,-100.0*,7.6,1.4%,2.0%
Cc1ccc(CCC(=O)Nc2ccccc2F)s1,·,·,-0.1%,·
CCN(CC)S(=O)(=O)c1ccc(Cl)c(NC(=O)c2ccc(C#N)cc2)c1,-97.0*,·,3.4%,-1.3%
CCOC(=O)c1sc(NC(=O)CN(CC(C)C)CC(C)C)c(C(=O)OCC)c1C,-109.7*,1.8,28.7%[38.3 µM],1.4%
Cc1ccc(N=C2NC(=O)c3cc([N+](=O)[O-])ccc32)cc1,57.9,?,12.6µM*,1.6%
O=C(Nc1ccc(F)cc1)c1ccc(COc2ccccc2)cc1,?,·,12.6µM*,1.1%
CC1CCCN(c2nc3c(c(=O)[nH]c(=O)n3C)n2Cc2ccccc2Cl)C1 (stereo unspecified),-87.3*,8.6,32.2%[38.3 µM],-6.8%
Cc1ccc(-c2nc3ccccc3c(=O)n2NC(=S)N(C)C)cc1,33.8,·,-0.7%,0.4%
Cc1cc(N/N=C/c2cccc(Cl)c2)nc(NCc2ccccc2)n1,17.3,·,15.8%,-5.0%
CCOC(=O)C1=C(c2ccccc2)NC(=O)NC1c1ccc(N(C)C)cc1 (stereo unspecified),-100.0*,2.7,-18.8%[38.3 µM],-7.9%
COc1ccc(CNC(=O)CSc2nc(-c3ccccc3)cc(-c3cccs3)c2C#N)cc1,?,-15.2,-2.6%[38.3 µM],3.8%
O=c1[nH]c(CSc2nc(-c3ccccc3)cs2)nc2ccccc12,15.7,·,-0.6%,-4.1%
O=C(NCCCN1CCCC1=O)C1CCN(S(=O)(=O)N2CCOCC2)CC1,-83.8*,-2.7,13.4%[38.3 µM],2.4%
CSc1nc(N)c2ncn([C@@H]3O[C@@H](COP(=O)(O)OP(=O)(O)OP(=O)(O)O)[C@@H](O)[C@H]3O)c2n1,·,-2.1,·,-3.5%
C#CCOCCOCCOCCNc1nc(N2CCN(C(=O)[C@H]([C@@H](C)CC)n3cc([C@@H](N)CO)nn3)CC2)nc(N2CCN(C(=O)[C@H](CCCCN)n3cc([C@@H](N)CC(C)C)nn3)CC2)n1,·,·,-4.2%,·
COCC1=C2c3ccccc3[C@H](C[N+](=O)[O-])C(C(=O)OC)(C(=O)OC)CC2C2C(=O)N(c3ccccc3)C(=O)C2C1 (stereo partly specified),·,·,3.1%,5.0%
CCOC(=O)c1nnn(-c2nonc2N)c1CN1CCc2ccccc2C1,-83.2*,4.6,5.6%,-3.6%
O=c1[nH]c(CSc2nc(-c3ccc(F)cc3)cs2)nc2ccccc12,-116.4*,·,-0.6%,0.9%
CCCc1nc2oc3c(OC)ncnc3c2c2c1COC(C)(C)C2,-29.1,?,34.2%[38.3 µM],9.3%
COc1ccc(NC2=NCC(=O)N2c2ccccc2)c(OC)c1,-94.4*,6.6,-17.1%[38.3 µM],-1.2%
CCN(CC)CCNc1nc2c(c(=O)[nH]c(=O)n2C)n1CC(O)COc1ccc(Cl)cc1Cl (stereo unspecified),-83.7*,1.8,-11.9%[38.3 µM],0.2%
COc1ccc(Nc2nc(C)cc(C)c2C(N)=O)cc1,17.4,11.9,-0.4%[38.3 µM],1.7%
Fc1ccc(CSc2nncn2NC/C=C/c2ccccc2)cc1,-83.2*,-8.9[1.84 µM],-3.3%[38.3 µM],-5.5%
COc1ccc(CNc2ccc(-c3ccc(OC)cc3)nn2)cc1,-87.9*,-5.1[9.22 µM],-3.7%[38.3 µM],-2.6%
SMILES,PNC inhibitor,IMPase inh,IMPase Li inh,ALOX12 inhib
Cc1c(Cl)ccc2c1NC(=O)[C@]21[C@@H]2C(=O)N(Cc3ccccc3)C(=O)[C@@H]2[C@@H]2CCCN21,-126.9*,-7.7,7.1%[38.3 µM],-29.4%
CN1CCN(C(=O)c2ccc(CN3CCOCC3)cc2)CC1,-92.7*,1.0,-16.1%[38.3 µM],7.4%
COc1ccc(-n2c(SCC(=O)Nc3sc4c(c3C#N)CCCC4)nnc2-c2ccccc2OC)cc1,145.9,2.3,6.7%,-0.5%
O=C(N/N=C/c1ccsc1)c1cc(-c2cccs2)nc2ccccc12,?,·,0.8%,-9.7%
Cc1ccc(C2c3sc(=O)[nH]c3SC3C4CC(C5C(=O)N(C(C)C(=O)O)C(=O)C45)C23)cc1 (stereo unspecified),-89.9*,·,21.8%,-0.8%
C=CCNC(=O)CC(=O)N/N=C/c1cccs1,·,·,2.3%,·
O=c1cnn([C@@H]2O[C@H](CO)[C@@H](O)[C@H]2O)c(=O)[nH]1,-110.6*,·,-7.7%,-5.7%
O=c1c(-c2cc(F)cc(F)c2)nc2cnc(N3CCNCC3)nc2n1C1CC1,·,·,-3.2%,·
CCOc1cc(C2C3=C(CCCC3=O)NC3=C2C(=O)CCC3)cc(Cl)c1O,14.3,17.0,13.7%[38.3 µM],-6.9%
COC(=O)c1ccc(CNC(=O)c2ccc(COc3ccccc3)cc2)cc1,-100.0*,·,-5.5%,-3.3%
O=C(CSc1nc(-c2ccccc2)[nH]c1-c1ccc(F)cc1)NC1CCCC1,·,2.7,·,·
CCCS(=O)(=O)c1nc(S(=O)(=O)c2ccc(C)cc2)c(NCCCN(C)C)s1,·,·,-2.2%,·
O=C(c1cc([N+](=O)[O-])ccc1N1CCOCC1)N1CCOCC1,24.1,·,-3.7%,-2.2%
COC(=O)c1ccc(OCCOc2ccccc2)cc1,10.5,3.2,49.2%[38.3 µM],1.9%
CCS(=O)(=O)Nc1ccc(C(=O)c2ccccc2)cc1,-22.6,-2.0,-3.3%,-3.2%
CCOC(=O)c1sc(NC(=O)CSc2nnnn2-c2ccc(C)c(C)c2)nc1C,17.7,-2.2,-13.2%[38.3 µM],-1.6%
C=CCNC(=S)Nc1sc2c(c1C(=O)OCC)CC(C)(CC)OC2 (stereo unspecified),-100.0*,·,-7.6%,-10.0%
NNC(=O)c1ccc(COc2ccccc2)cc1,-8.4,3.4,-1.2%,4.5%
COC(=O)c1ccc(NC(=O)CN2C(=O)CCC2=O)cc1,13.8,0.0,-6.3%[38.3 µM],-3.9%
COc1ccc(/C=C/C(=O)OCC(=O)NCC2CCCO2)cc1 (stereo unspecified),-81.6*,·,0.6%,1.0%
CC1(C)Cc2nc3oc4c(N(CCO)Cc5ccccc5)ncnc4c3cc2CO1,-21.9,14.0,-7.5%[38.3 µM],1.4%
CCc1ccc(C2=NN(S(C)(=O)=O)C(c3cccs3)C2)cc1 (stereo unspecified),-100.0*,4.1,4.8%[38.3 µM],-11.2%
CC(=O)Nc1ccc(S(=O)(=O)NNC2=NS(=O)(=O)c3ccccc32)cc1,·,·,3.7%,·
COC(=O)c1sc2nc(SCC(=O)N(C)c3ccccc3)n(N)c(=O)c2c1C,·,·,-9.4%,·
COc1ccc(-c2cc(C(F)F)n3ncc(C(=O)N4CCc5ccccc54)c3n2)cc1,·,·,17.7%,·
SMILES,PNC inhibitor,IMPase inh,IMPase Li inh,ALOX12 inhib
COc1ccc(-c2cc(C(=O)Nc3cc(S(=O)(=O)N4CCOCC4)ccc3N3CCOCC3)c3ccccc3n2)cc1,·,·,0.3%,·
COc1cccc(/C=N/Nc2cc(-n3nc(C)cc3-c3ccccc3)ncn2)c1O,-100.0*,·,13.1%,0.5%
O=C(N/N=C/c1cccc([N+](=O)[O-])c1)c1cc2ccccc2o1,39.1,-5.6,-4.7%,-1.2%
O=C(NCCc1ccccc1)c1ccncc1,-28.7,5.4,-5.3%[38.3 µM],-7.6%
Cn1c(=O)c2c(-c3ccccc3)n(Cc3ccccn3)cc2n(C)c1=O,39.0,-6.0,25.0%[38.3 µM],-2.2%
Cc1cc(C)c(C#N)c(SCC(=O)c2ccc(Cl)cc2Cl)n1,?,11.1,12.5%[38.3 µM],-16.0%
Cc1ccccc1OCc1nc2ccccc2c(=O)n1/N=C/c1c[nH]c2ccccc12,-123.3*,·,11.0%,2.3%
